The numbers were not newly measured in PubChem BioAssay AID977611, which cites them from elsewhere.

“And” between values parts separate entries of the source, which are not always exact repeats. Identical values can stand only once. In all, about 3,900 compounds went through this assay and about 3,900 (100%) were called active. Cut-off not given; nearly all actives show Kd up to about 4200 µM. So high a share suggests a set chosen from earlier hits. The list shows a part of the results.

A short description of this series: PubChem AID 977611. As to conditions: PDB protein-ligand complexes, literature Kd.
For the molecule `O=P(O)(O)OC1C(OP(=O)(O)O)C(OP(=O)(O)O)C(OP(=O)(O)O)C(OP(=O)(O)O)C1OP(=O)(O)O` (stereo not drawn), the Kd (in general, the free concentration of one partner at which half of the binding sites on the other are occupied at equilibrium, for simple one-to-one binding) was 180 nM (active). Take `NC(=O)c1ccc[n+]([C@@H]2O[C@H](COP(=O)([O-])OP(=O)(O)OC[C@H]3O[C@@H](n4cnc5c(N)ncnc54)[C@H](O)[C@@H]3O)[C@@H](O)[C@H]2O)c1`: the Kd was 80 µM (active) and 63.7 µM (active). On to `Nc1ncnc2c1ncn2[C@@H]1O[C@H](COP(=O)(O)OP(=O)(O)O)[C@H]2O[C@]3(O[C@H]21)C([N+](=O)[O-])=CC([N+](=O)[O-])=CC3[N+](=O)[O-]` (stereo partly drawn), for which the Kd is 2100 nM (active).
